# Data: PubChem BioAssay (EPA / NIEHS)
# Where “and” joins values, the source holds several entries; their conditions need not be identical. Equal entries are not always repeated. Some structures have more than one record in an assay (separate samples or runs), and their calls can disagree. Calls of active or inactive are those of the source. The calls were made as follows: active = hit-call score of the fitted dose curve at least 0.9, where 1 is the maximum; inactive = score below 0.9.
# Read-out: Macrophage colony-stimulating factor (MCSF), CSF1 (gene 1435)
# Experiment: BSK_IMphg_MCSF: BioMAP Diversity Plus: IMphg Assay for Macrophage colony-stimulating factor (MCSF) Biomarker Activity (AID 2284293)
# Details: primary human endothelial cells with macrophages
# Outline: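 M-CSF was measured by ELISA in human venular endothelial cell/macrophage co-cultures dosed for 24 hours. Sulforhodamine B staining of parallel cultures assessed cytotoxicity; data fitted against DMSO baseline.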
SMILES,outcome,AC50
O=C(O)C(F)(F)C(F)(F)C(F)(F)C(F)(F)C(F)(F)C(F)(F)C(F)(F)C(F)(F)F,inactive,–
O=C(O)C(F)(F)C(F)(F)C(F)(F)C(F)(F)C(F)(F)F,inactive,–
O=S(=O)(O)C(F)(F)C(F)(F)C(F)(F)C(F)(F)C(F)(F)C(F)(F)F,inactive,–
O=S(=O)(O)C(F)(F)C(F)(F)C(F)(F)C(F)(F)F,inactive,–
NS(=O)(=O)C(F)(F)C(F)(F)C(F)(F)C(F)(F)C(F)(F)C(F)(F)C(F)(F)C(F)(F)F,inactive,30 µM (active)
O=C(O)C(F)(F)C(F)(F)C(F)(F)C(F)(F)C(F)(F)C(F)(F)C(F)(F)C(F)(F)C(F)(F)F,inactive,–

# Read-out: Interleukin-10 (IL10), IL10 (gene 3586)
# Experiment: BSK_IMphg_IL10: BioMAP Diversity Plus: IMphg Assay for Interleukin-10 (IL10) Biomarker Activity (AID 2284294)
# Details: primary human endothelial cells with macrophages
# Procedure: BSK_IMphg is a cell-based, multiplexed-readout assay that uses venular endothelial cells and macrophages, a human vascular primary cell, with measurements taken at 24 hours after chemical dosing in a microplate: 96-well plate.BSK_IMphg_IL10 is an assay component measured in the BSK_IMphg assay. It measures IL-10 antibody related to regulation of gene expression using ELISA technology.Data from the assay component BSK_IMphg_IL10 was analyzed at the endpoint, BSK_IMphg_IL10, in the positive analysis fitting direction relative to DMSO as the negative control and baseline of activity. Using a type of binding reporter, gain or loss-of-signal activity can be used to understand protein changes. To generalize the intended target to other relatable targets, this assay endpoint is annotated to the 'cytokine' intended target family, where the subfamily is 'interleukins'.
# (§1) The levels of cell surface (or secreted, indicated by the prefix "s") biomarker endpoints were measured by ELISA. Overt cytotoxicity to cells in confluent adherent cultures (all systems other than the BT system) was assessed by measuring total protein levels using sulforhodamine B (SRB) staining in parallel cultures at the time of biomarker measurements, indicated as SRB endpoints. For proliferation assays for adherent cell types, individual cell types are cultured at sub-confluence and relative cell numbers quantified by SRB staining at time points optimized for each system (48 h: 3C and CASM3C systems; 72 h: BT and HDF3CGF systems; 96 h: SAg system). SRB was performed by staining cells with 0.1% SRB after fixation with 10% TCA and reading wells at 560 nm.Viability and proliferation of PBMC (T cells) was quantified by Alamar Blue reduction for the SAg and BT systems. For PBMC viability (referred to as PBMC Cytotoxicity within the assay endpoint names), cells were plated (75,000/well in a 96-well plate) and then chemical samples added for 1 h before addition of activators, SEB and TSST-1 (20 ng/mL final concentration each). Cells were incubated for 90 h. Then, Alamar Blue (20 uL/well) (Invitrogen, Cat DAL1100) was added for 6 h, and the plates were read with a fluorescence microplate reader at 546/580 nm (excitation/emission). For PBMC proliferation, cells were plated and activated as above but incubated for only 16 h prior to addition of Alamar Blue. Plates were read after 6 h.
SMILES,AC50,outcome
O=C(O)C(F)(F)C(F)(F)C(F)(F)C(F)(F)C(F)(F)C(F)(F)C(F)(F)C(F)(F)F,39 µM (active) and 21.3 µM (active),–
O=C(O)C(F)(F)C(F)(F)C(F)(F)C(F)(F)C(F)(F)F,–,inactive
O=S(=O)(O)C(F)(F)C(F)(F)C(F)(F)C(F)(F)C(F)(F)C(F)(F)F,46.3 µM (active) and 19 µM (active),–
O=S(=O)(O)C(F)(F)C(F)(F)C(F)(F)C(F)(F)F,–,inactive
NS(=O)(=O)C(F)(F)C(F)(F)C(F)(F)C(F)(F)C(F)(F)C(F)(F)C(F)(F)C(F)(F)F,48.2 µM (active) and 47.2 µM (active),–
O=C(O)C(F)(F)C(F)(F)C(F)(F)C(F)(F)C(F)(F)C(F)(F)C(F)(F)C(F)(F)C(F)(F)F,49.6 µM (active) and 45.5 µM (active),–

# Read-out: not listed separately
# Experiment: BSK_IMphg_SRB.Mphg: Macrophage Viability Assessment in the BioMAP Diversity Plus: IMphg Assay (AID 2284295);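 also: read 24 h after compound dosing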
# Details: primary human endothelial cells with macrophages
# Procedure: BSK_IMphg is a cell-based, multiplexed-readout assay that uses venular endothelial cells and macrophages, a human vascular primary cell, with measurements taken at 24 hours after chemical dosing in a microplate: 96-well plate.BSK_IMphg_SRB.Mphg is an assay component measured in the BSK_IMphg assay. It measures […] related to cell death using Sulforhodamine staining technology.Data from the assay component BSK_IMphg_SRB.Mphg was analyzed at the endpoint, BSK_IMphg_SRB.Mphg, in the positive analysis fitting direction relative to DMSO as the negative control and baseline of activity. Using a type of viability reporter, gain or loss-of-signal activity can be used to understand protein changes. To generalize the intended target to other relatable targets, this assay endpoint is annotated to the 'cell morphology' intended target family, where the subfamily is 'cell conformation'.
# as §1
SMILES,AC50,outcome
O=C(O)C(F)(F)C(F)(F)C(F)(F)C(F)(F)C(F)(F)C(F)(F)C(F)(F)C(F)(F)F,18 µM (active),inactive
O=C(O)C(F)(F)C(F)(F)C(F)(F)C(F)(F)C(F)(F)F,–,inactive
O=S(=O)(O)C(F)(F)C(F)(F)C(F)(F)C(F)(F)C(F)(F)C(F)(F)F,–,inactive
O=S(=O)(O)C(F)(F)C(F)(F)C(F)(F)C(F)(F)F,–,inactive
NS(=O)(=O)C(F)(F)C(F)(F)C(F)(F)C(F)(F)C(F)(F)C(F)(F)C(F)(F)C(F)(F)F,43.4 µM (active) and 48.1 µM (active),–
O=C(O)C(F)(F)C(F)(F)C(F)(F)C(F)(F)C(F)(F)C(F)(F)C(F)(F)C(F)(F)C(F)(F)F,44.9 µM (active) and 46.2 µM (active),–
